Screens deposited in PubChem by several laboratories.
SRC3 inh – SRC3 coactivator transcriptional activity inhibitors, primary screen, cell-based, luminescence. Nuclear receptor coactivator 3 (Homo sapiens), Q9Y6Q9. HEK293 GAL4-SRC3 luciferase reporter. inhibition, % at 3.6 µM. 360,000 tested, 0.17% active. AID 588352, 2011;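 active means inhibition above a per-campaign cutoff, the mean of all compounds plus 3 SD, cut at about 60% in these data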;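 further: 0% = DMSO-treated cells and 100% = gossypol-treated cells at 36 µM; higher means less SRC3-driven luciferase light from the GAL4 reporter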
Gli-Sufu antag – Gli-Sufu pathway antagonists, primary screen, luciferase luminescence, Sufu-KO-LIGHT cells, uHTS | Sufu-KO-LIGHT fibroblasts, Gli luciferase reporter luminescence | inhibition, % at 5 µM | 340,000 tested, 0.74% active;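 active means inhibition above about 55%, limit read from the data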;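 further: 0% = DMSO-treated cells and 100% = wells with medium but no cells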
NR5A2 inv ag – LRH-1 (NR5A2) inverse agonists, primary screen, cell-based, luminescence, HEK293T, StAR-luciferase reporter. 360,000 tested, 0.13% active. inhibition, % at 3.6 µM. Nuclear receptor subfamily 5 group A member 2 (Homo sapiens), O00482. LRH-1 transfected, 24 h;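 active means inhibition above the mean inhibition of all tested compounds plus 3 SD, cut at about 73% in these data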;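 further: 0% = DMSO wells and 100% = reporter-only cells lacking LRH-1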
SRC1 inh – SRC1 coactivator transcriptional activity inhibitors, primary screen, cell-based, luminescence | Nuclear receptor coactivator 1 (Homo sapiens), Q15788 | HEK293 GAL4-SRC1 luciferase reporter | inhibition, % at 3.6 µM | 360,000 tested, 0.12% active;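 active means inhibition above the campaign mean plus 3 SD, with each screening campaign given its own cutoff, cut at about 60% in these data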;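 further: 0% = DMSO treated cells and 100% = gossypol at 36 µM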
NCOA2 inhibitor – inhibition of GAL4-SRC2 driven luciferase reporter, primary screen, SRC2 inhibitor project, cell-based, luminescence; Nuclear receptor coactivator 2 (Homo sapiens), Q15596; HEK293 GAL4-SRC2 luciferase reporter; inhibition, % at 9 µM; 370,000 tested, 0.17% active; AID 651957, 2012;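 active means inhibition above the mean inhibition of all tested compounds plus 3 SD, set per campaign, cut at about 52% in these data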;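 further: 0% = DMSO treated cells and 100% = cells given Gossypol at 36 µM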
NR2F2 inh – NR2F2 transcriptional activity inhibitors, primary screen, cell-based, luciferase reporter, HEK293T, luminescence. HEK293T NGFI-A luciferase reporter. COUP transcription factor 2 (Homo sapiens), P24468. inhibition, % at 8.6 µM. 370,000 tested, 0.7% active. AID 686940, 2013;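 active means inhibition above a per-plate cutoff, mean inhibition of test wells between control levels plus 3 SD, cut at about 38% in these data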;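 further: cells cotransfected with COUP-TFII expression vector driving the NGFI-A reporter; 0% = median of COUP-TF2 test wells and 100% = reporter-only cells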
Target sequence (P24468 whole entry, looked up): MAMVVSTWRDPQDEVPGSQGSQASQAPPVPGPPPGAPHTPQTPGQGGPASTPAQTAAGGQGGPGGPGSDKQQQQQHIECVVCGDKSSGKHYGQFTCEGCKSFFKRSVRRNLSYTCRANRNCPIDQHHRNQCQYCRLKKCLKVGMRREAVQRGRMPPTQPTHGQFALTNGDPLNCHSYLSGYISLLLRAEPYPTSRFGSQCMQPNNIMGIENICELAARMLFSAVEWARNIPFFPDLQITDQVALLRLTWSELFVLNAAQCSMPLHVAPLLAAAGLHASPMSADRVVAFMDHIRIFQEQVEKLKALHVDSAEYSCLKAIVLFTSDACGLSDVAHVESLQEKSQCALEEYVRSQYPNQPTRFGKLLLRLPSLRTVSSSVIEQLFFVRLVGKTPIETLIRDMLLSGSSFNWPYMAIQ
Gli antag conf – Gli-SUFU pathway antagonists, confirmation, single concentration, luciferase luminescence, Sufu-KO-LIGHT cells. shares compounds with Gli-Sufu antag. Gli luciferase reporter. inhibition, % at 5 µM. 2,500 tested, 40% active. AID 602428, 2012;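 active means mean inhibition at 5 µM reaching about 45%, limit read from the data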;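 further: plate controls were DMSO-treated cells for no effect and wells lacking cells for full effect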
SufuKO cytotox – cytotoxicity in Sufu-KO-LIGHT cells, confirmation, cytotoxicity control for Gli-SUFU antagonist project, cell-based, ATP luminescence, single concentration. shares compounds with Gli-Sufu antag. cytotoxicity, % at 5 µM. 2,500 tested, 32% active;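 active means mean cytotoxicity at 5 µM above about 25%, limit read from the data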;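 further: cells exposed to compound overnight for roughly 16 to 18 hours; plate controls were DMSO wells with cells for no effect and medium without cells for full effect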
Wnt3a cs – Wnt3a reporter signal inhibition, confirmation, counter-screen for Gli-SUFU antagonist project, Wnt-LIGHT cells, luminescence, single concentration | shares compounds with Gli-Sufu antag | Wnt3a-driven luciferase reporter | inhibition, % at 6.25 µM | AID 651995, 2013 | 2,500 tested, 20% active;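 active means mean inhibition above about 25%, limit read from the data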
* marks the source's active call; other numbers are inactive results; x = not tested or not shown. In the library only some 1.3% were active in any assay of this set; here they are far more common.

SMILES	SRC3 inh	Gli-Sufu antag	NR5A2 inv ag	SRC1 inh	NCOA2 inhibitor	NR2F2 inh	Gli antag conf	SufuKO cytotox	Wnt3a cs
CN(C(=O)c1cccc(NC(=O)Cc2ccc(NC(=O)C3CCCN(C(=O)c4ccccc4)C3)cc2)c1)C1CC1 (stereo unspecified)	x	x	x	x	-2	8	x	x	x
COc1ccc(C=C(C(=O)c2ccccc2)C(=O)c2ccccc2)cc1	-73	x	-91	-109	-14	-26	x	x	x
N#Cc1cccnc1N1CCN(C(=O)c2ccc3c(c2)S(=O)(=O)c2ccccc2C3=O)CC1	5	50	-5	3	-17	6	26	2	-10
COC(=O)c1cc(-c2cnc(OC)nc2OC)c(=O)n2c1CCC2	x	x	x	x	5	-4	x	x	x
CCCCn1c(SCC(=O)Nc2cc(C)on2)nc2cc(S(N)(=O)=O)ccc21	17	-17	-3	-5	-13	6	x	x	x
O=S(=O)(NCc1ccncc1)c1ccc(S(=O)(=O)NCC2CCCO2)cc1 (stereo unspecified)	12	53	15	10	17	22	42	13	26*
CCCCN1C2=NCCCN2c2cc(C)c(C)cc21	5	64*	9	14	-14	-13	67*	39*	29*
O=[N+]([O-])c1cc(CN2CCOCC2)c2cccnc2c1O	x	-10	x	x	x	x	x	x	x
C=CCN=C(NC#N)SC	-7	58*	21	3	8	10	15	9	9
CN1CCN(C(CNC(=O)C(=O)Nc2ccc3c(c2)OCO3)c2ccc(F)cc2)CC1 (stereo unspecified)	-33	54	-6	-10	12	-12	20	9	-11
COc1cc(C2c3cc4c(cc3OC(NNC(N)=O)C2C)OCO4)cc(OC)c1OC (stereo unspecified)	10	56*	28	-5	-4	-67	55*	62*	8
CN(C)c1ccc(-c2n(C)c3ccccc3[n+]2C)cc1	6	80*	36	21	-1	37	82*	36*	27*
CC(C)Oc1ccc(Oc2ccc(C#C[C@H](C)N3C(=O)c4ccccc4C3=O)cc2)cn1	x	x	x	x	x	12	x	x	x
Cc1sc2ncnc(NCC(c3ccccc3)N(C)C)c2c1C (stereo unspecified)	17	8	-12	-1	-1	5	x	x	x
Cc1ccc(-n2c(SCc3c(Cl)cccc3Cl)nnc2-c2ccco2)cc1	x	x	x	x	-5	5	x	x	x
O=C(CN1C(=O)c2ccccc2S1(=O)=O)c1cccc(Br)c1	11	67*	12	3	-16	2	74*	11	85*
COCCNC(=S)N(C)[C@H]1C[C@H]2c3[nH]c4c(-c5cccc(C)c5)cccc4c3CCN2C[C@H]1[C@H](C)O	x	x	x	x	-6	-13	x	x	x
N#Cc1ccc(OCC(=O)Nc2ccccc2NS(=O)(=O)c2cccs2)cc1	23	53	-14	-13	-24	0	16	6	-44
COC(=O)[C@]12C[C@H](CC(=O)NCC34CC5CC(CC(C5)C3)C4)C(=O)N(CCc3ccc(OC)c(OC)c3)C1=C[C@H](C(C)C)O[C@@H]2C1CC1	x	x	x	x	1	27	x	x	x
Cc1ccc(C2C(C#N)=C(N)N(c3cccnc3)C3=C2C(=O)CCC3)s1 (stereo unspecified)	1	60*	-24	-41	-66	2	29	3	-4
Nc1nc2c(ncn2[C@@H]2O[C@H](C(=O)NCCCc3ccccc3)[C@@H](O)[C@H]2O)c(=O)[nH]1	x	x	x	x	-15	-17	x	x	x
S=C(Nc1ccc(Cl)cc1)NC1CC2CCCC(C1)N2C1CCCC1 (stereo unspecified)	23	60*	-32	3	-1	5	15	31*	-34
COc1ccc(NS(=O)(=O)c2cccc(C(=O)NC3CCN(Cc4ccccc4)CC3)c2)cc1	17	57*	14	-3	27	28	35	10	11
CCOC(=O)CNC(=O)CSc1nc(-c2ccccc2)ns1	17	62*	-1	-1	-7	-28	27	17	3
FC(F)Oc1ccc(-c2c[n+]3c(n2-c2ccccc2)CCCCC3)cc1	13	60*	-2	5	11	-21	70*	21	-7
SMILES	SRC3 inh	Gli-Sufu antag	NR5A2 inv ag	SRC1 inh	NCOA2 inhibitor	NR2F2 inh	Gli antag conf	SufuKO cytotox	Wnt3a cs
CSc1nc2c(c(C(F)(F)F)n1)CC(C)CC2 (stereo unspecified)	-7	99*	17	-3	14	18	3	0	-11
CCOC(=O)c1c(CSc2nc(C)cc(C)c2C#N)n(C)c2cc(Br)c(OC(C)=O)cc12	-5	79*	-9	-10	-14	-9	80*	38*	10
CC(=O)Oc1ccc(N(C(C)=O)S(=O)(=O)c2ccccc2)c2ccccc12	-3	x	45	10	-1	-8	x	x	x
COc1cc(/C=C2\CCC/C(=C\c3ccc(O)c(OC)c3)C2=O)ccc1O	3	52	-26	-2	13	12	x	x	x
CCC1(C)Cc2c(sc(NC(=S)NC(=O)c3ccccc3)c2C#N)CO1 (stereo unspecified)	-27	-11	-8	-29	-13	-11	x	x	x
COc1ccc(-c2c[n+]3c(n2-c2ccccc2)CCCCC3)cc1	33	84*	40	36	10	33	85*	35*	34*
COc1ccc(CN2CCC(CNC(=O)NCc3ccccc3)CC2)cc1	x	x	x	x	-17	10	x	x	x
O=C(Nc1ccccc1Oc1cccnc1)C1CCCN(Cc2ccccc2O)C1 (stereo unspecified)	6	51	11	7	-31	-1	14	28*	-12
CCNc1ccc(S(=O)(=O)NCCN(C)C)cc1[N+](=O)[O-]	15	6	24	-11	24	-9	x	x	x
COc1cc(OC)c(OC)cc1/C=N/n1c(COc2ccccc2)n[nH]c1=S	2	57*	-18	13	-11	8	25	18	-21
CCCC1CCC2(CCC(=O)N2CCOC)CC1 (stereo unspecified)	x	x	x	x	-7	4	x	x	x
O=C(CN1C(=O)c2ccccc2C1=O)Nc1cccnc1	5	64*	-3	6	5	0	17	8	7
